Source: the supplement of paper PMC7156485

These compounds were tested on TDF (assay: H1.0 immunofluorescence intensity relative to DMSO (% of DMSO); higher = stronger H1.0 induction, active = 120 or more). Details: concentration: 10 µM; 24 h.
In short: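 Cells were seeded at 800 per well in 384-well plates with RPMI containing 10% FBS; both HCC1569 and TDF lines were used. Compounds were added at 10 µM for 24 h at 37 °C, in triplicate, before fixation in 3.7% formaldehyde and staining with a rabbit anti-H1.0 antibody, an AlexaFluor 647 secondary and DAPI. H1.0 nuclear intensity or cell number is reported as percent of the plate control using the median of replicates, and HCC1569 values were smoothed for positional effects.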
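Further: TDF is a line of transformed human dermal fibroblasts of mesenchymal origin.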

H1.0 immunofluorescence intensity, inactive:
CCC=CCC(O)C=CC=CCC=CCC=CCCCC(=O)O (stereo not drawn) 98.8, CN1CCN(C2=Nc3ccccc3Sc3ccc(Cl)cc32)CC1 [Clothiapine] 94, CC(O)C1C(=O)N2C(C(=O)O)=C(SCCN=CN)CC12 (stereo not drawn) [Imipenem] 97.1, O=c1cc(N2CCNCC2)oc2c(-c3ccccc3)cccc12 92.8, COc1cccc2c1C1CN(CCCCn3c(=O)[nH]c4c(sc5ncc(-c6ccccc6)nc54)c3=O)CC1CO2.Cl (stereo not drawn) [Fiduxosin hydrochloride] 102, CC(C)CNCc1ccc(-c2ccccc2S(=O)(=O)N2CCCC2)cc1.Cl 88.9, NC1CCCCC1N.O=C([O-])C(=O)[O-].[Pt+2] (stereo not drawn) [Oxaliplatin] 97.9, C[C@@H]1CCN(C(=O)CC#N)C[C@@H]1N(C)c1ncnc2[nH]ccc12 79, CC1(C)CCC(C)(C)c2cc(C3(c4ccc(C(=O)O)cc4)OCCO3)ccc21 92.3, COC1C=COC2(C)Oc3c(C)c(O)c4c(O)c(cc(O)c4c3C2=O)NC(=O)C(C)=CC=CC(C)C(O)C(C)C(O)C(C)C(OC(C)=O)C1C (stereo not drawn) 97.7, CCCCCCCCC=CCCCCCCCCCCCC(=O)O [13(E)-Docosenoic acid] 96, C=CCc1ccc(O)c(OC)c1 [Eugenol] 89.5, CC(=O)N1CCN(C(=O)/C=C/c2ccc(Sc3ccccc3C(C)C)c([N+](=O)[O-])c2)CC1 103
